From paper PMC5540273 (PLoS ONE, 2017)

Assays:
Conditions in all cases: concentration: 1 μM,replicates: in singlicate; n = 1
[1] = test system: JAK1(JH2domain-pseudokinase)
[2] = test system: JAK2(JH1domain-catalytic)
[3] = test system: JAK3(JH1domain-catalytic)
JNK1 = test system: T1, JNK1
T1 construct: gene MAPK8

JNK2 = test system: T2, JNK2
T2 construct: gene MAPK9

JNK3 = test system: T3, JNK3
T3 construct: gene MAPK10

KIT-autoinhibited = test system: KIT-autoinhibited
KIT = test system: KIT
LATS1 = test system: LATS1
LATS2 = test system: LATS2
LCK = test system: LCK
LIMK1 = test system: LIMK1
LIMK2 = test system: LIMK2
LKB1 = test system: T4, LKB1
T4 construct: gene STK11

LOK = test system: T5, LOK
T5 construct: gene STK10

LRRK2 = test system: LRRK2
LTK = test system: LTK
LYN = test system: LYN
LZK = test system: T6, LZK
T6 construct: gene MAP3K13

MAK = test system: MAK
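Also: KINOMEscan kinase panel screen.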

| SMILES | %Inh [1] [%] | %Inh [2] [%] | %Inh [3] [%] | %Inh (JNK1) [%] | %Inh (JNK2) [%] | %Inh (JNK3) [%] | %Inh (KIT-autoinhibited) [%] | %Inh (KIT) [%] | %Inh (LATS1) [%] | %Inh (LATS2) [%] | %Inh (LCK) [%] | %Inh (LIMK1) [%] | %Inh (LIMK2) [%] | %Inh (LKB1) [%] | %Inh (LOK) [%] | %Inh (LRRK2) [%] | %Inh (LTK) [%] | %Inh (LYN) [%] | %Inh (LZK) [%] | %Inh (MAK) [%] |
| --- | --- | --- | --- | --- | --- | --- | --- | --- | --- | --- | --- | --- | --- | --- | --- | --- | --- | --- | --- | --- |
| CSc1nccc(-c2c(-c3ccc(F)cc3)ncn2CCCN2CCOCC2)n1.Cl [SB-217146] | 40 | 39 | 0 | 10 | 45 | 34 | 32 | 0 | 0 | 0 | 0 | 3 | 0 | 0 | 8 | 0 | 4 | 0 | 0 | 0 |
| O=C(Nc1cccc(Oc2ccc3nccn3n2)c1)Nc1cccc(C(F)(F)F)c1 | 0 | 9 | 25 | 0 | 0 | 0 | 68 | 100 | 0 | 0 | 71 | 0 | 25 | 0 | 64 | 21 | 0 | 42 | 0 | 38 |
| C[C@@H]1CCN(C(=O)N2CCCC2)C[C@@H]1N(C)c1ncnc2[nH]ccc12 | 31 | 100 | 99.6 | 14 | 8 | 3 | 23 | 0 | 0 | 10 | 41 | 0 | 0 | 0 | 0 | 0 | 100 | 0 | 22 | 14 |
| Cc1n[nH]c2cc(Nc3ccnc(Nc4cccc(CN5CCOCC5)c4)n3)ccc12 [GW682569] | 98.8 | 99.4 | 79 | 96.2 | 58 | 85 | 28 | 97.7 | 0 | 0 | 71 | 9 | 5 | 17 | 0 | 0 | 1 | 25 | 31 | 20 |
| CN1CCN(CCCNc2nccc(-c3c(-c4ccc(F)cc4)nn4cc(C(N)=O)ccc34)n2)CC1 [GW622475] | 0 | 0 | 0 | 92.1 | 99.6 | 99.6 | 2 | 66 | 0 | 7 | 51 | 0 | 9 | 0 | 0 | 2 | 39 | 0 | 0 | 50 |
| Cc1ccc(CC(=O)N2CCc3cc(-c4cn(C)c5ncnc(N)c45)ccc32)cc1 [GSK2634758] | 0 | 0 | 0 | 13 | 12 | 0 | 0 | 98.6 | 0 | 9 | 38 | 0 | 0 | 19 | 87 | 0 | 24 | 23 | 24 | 4 |
| Cn1cc(-c2cccc3c(N)c(C(N)=O)nnc23)cn1 | 61 | 32 | 38 | 14 | 5 | 8 | 16 | 5 | 3 | 0 | 5 | 2 | 7 | 0 | 15 | 57 | 29 | 12 | 0 | 0 |
| Cn1ccc2ncnc(Oc3ccc(NC(=O)Nc4cccc(C(F)(F)F)c4)c(F)c3)c21 | 7 | 6 | 29 | 11 | 0 | 0 | 75 | 100 | 15 | 0 | 75 | 0 | 2 | 0 | 99.9 | 31 | 84 | 24 | 0 | 27 |
| Cn1ccc2ncnc(Oc3ccc(NC(=O)Nc4cncc(C(F)(F)F)c4)c(Cl)c3)c21 | 0 | 0 | 0 | 0 | 0 | 0 | 17 | 99.9 | 0 | 0 | 50 | 0 | 0 | 0 | 99.2 | 0 | 16 | 32 | 0 | 0 |
| CC(=O)Nc1nc2cnc(Nc3cc(NC(=O)c4cccc(CC(C)(C)C#N)c4)ccc3C)nc2s1 | 25 | 0 | 0 | 33 | 41 | 43 | 36 | 100 | 7 | 47 | 72 | 0 | 2 | 1 | 55 | 9 | 2 | 58 | 15 | 0 |
